SW480 rereplic: induces DNA re-replication in SW480 colon adenocarcinoma cells. SW480 DNA re-replication, Hoechst DNA content imaging, 48 h. Potency, µM (highest dose often 46.1 µM), actives largely listed as activators. 1.8% of 340,000 active. AID 624297; further: nearly all actives have a fitted effect of over 55% in size
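Compounds, transferred as 23 nL by pin tool, were incubated with cells for 48 hr; DNA content per nucleus was then quantified by Hoechst staining and fluorescence plate imaging.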
KB-V1 cytotox: KB-V1 MDR subline cytotoxicity | 3.4% of 400,000 active | Potency, µM (titrated, usually from 46.1 µM), hits mostly cytotoxic | AID 1347076 | KB-V1 MDR cells viability, CellTiter-Glo, 72 h; further: nearly all actives have a fitted effect of over 60% in size
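Cells of the MDR subline KB-V1 are plated, dosed with compound at multiple concentrations, and incubated 72 h at 37 degrees C; CellTiter-Glo is then added and luminescence read after 10 min.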
KB-3-1 cytotox: kills parental KB-3-1 adenocarcinoma cells. KB-3-1 viability, CellTiter-Glo ATP luminescence, 72 h. 1.4% of 400,000 active. Potency, µM (highest dose often 46.1 µM), hits mostly cytotoxic; further: nearly all actives have a fitted effect of over 60% in size
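Parental KB-3-1 adenocarcinoma cells in phenol-red-free DMEM with 10% FBS were pin-treated with compounds at several concentrations, incubated 72 h at 37 °C, and viability read by CellTiter-Glo luminescence; concentration-effect curves were fitted after normalization.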
PINK1 expr mod: changes PINK1 expression; Potency, µM (titrated, usually from 76.6 µM), usual class: activators; 0.2% of 410,000 active; PINK1 immunofluorescence, high-content cytometry, 24 h; AID 624263; active means well fitted activation curve with a large enough effect; inconclusive means small, poorly fitted or top-dose-only effect; cell line not stated here; further: nearly all actives have a fitted effect of over 65% in size
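PINK1 protein level read as immunofluorescence by microplate cytometer in a fixed, stained stable cell line after 24 h exposure to five compound concentrations, with CCCP as control.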
MCF10A rereplic: inducers of DNA re-replication in MCF 10A breast cells; MCF 10A DNA re-replication, Hoechst nuclear intensity, 48 h; Potency, µM (highest dose often 46.1 µM), usual class: activators; 2.9% of 350,000 active; AID 624296; further: nearly all actives have a fitted effect of over 50% in size
TSG101-PTAP inh: blocks PTAP/TSG101 interaction to inhibit HIV-1 budding | Q99816 | Potency, µM (titrated, usually from 115 µM), actives largely listed as inhibitors | 340,000 tested, under 10 active | AID 493005 | Fluorescence polarization, FITC-PTAP peptide / Tsg101 binding; active means well fitted inhibition curve with a large enough effect in the main read-out, with a control signal flat, not every such curve was filed as active; inconclusive means small, poorly fitted or top-dose-only effect, or effect the other way, or a change in a side signal; inactive means no such curve, though single readings can be large or run the other way
Target sequence (Q99816 whole entry, looked up): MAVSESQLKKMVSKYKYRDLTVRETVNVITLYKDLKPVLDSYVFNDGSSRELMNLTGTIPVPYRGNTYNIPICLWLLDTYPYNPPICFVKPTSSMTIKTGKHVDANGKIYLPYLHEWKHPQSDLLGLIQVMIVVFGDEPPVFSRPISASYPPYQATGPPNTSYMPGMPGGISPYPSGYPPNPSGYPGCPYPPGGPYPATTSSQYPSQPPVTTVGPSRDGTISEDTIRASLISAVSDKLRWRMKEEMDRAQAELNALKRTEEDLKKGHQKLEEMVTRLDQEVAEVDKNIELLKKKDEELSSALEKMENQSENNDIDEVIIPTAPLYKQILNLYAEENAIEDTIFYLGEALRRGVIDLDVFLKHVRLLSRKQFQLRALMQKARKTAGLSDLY
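Steps: Tsg101 binding domain dispensed (10 uM final), compounds pinned in DMSO, FITC-labeled PTAP-motif peptide added (50 nM final); after 20 min binding at room temperature, polarization measured.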
Large screens that a line does not name were inactive. Sampled rows, rich in hits. Any-hit rate of the full collection: about 6.8%. Unless noted, the call rests on the fitted dose curve; in most records, active means well fitted curve in the direction sought with a large enough effect; inconclusive means small, poorly fitted or top-dose-only effect, or another doubt; inactive means no such curve, though single readings can be large; an effect the other way counts as inactive or inconclusive.

BrC(=C\c1ccccc1)/C=N/Nc1nc2ccccc2[nH]1	SW480 rereplic inconclusive, KB-V1 cytotox inconclusive, MCF10A rereplic 8.2µM
O=C(N/N=C/c1ccco1)c1cc(-c2ccc3ccccc3c2)n[nH]1	SW480 rereplic 23µM, MCF10A rereplic 7.9µM
CC(=O)Nc1ccc(C(=O)OCc2ccc(Br)cc2)cc1	KB-V1 cytotox 18µM, MCF10A rereplic inconclusive
CCCOC(=O)NC(CC)COC(=O)Nc1cccc(C)c1C (stereo unspecified)	none
COc1ccc(/C=N\NC(=O)COc2ccccc2Cl)cc1Cn1nc(C)cc1C	none
CCOC(=O)C1CCN(C(=O)Cn2ncc3c4ccccc4n(Cc4ccccc4)c3c2=O)CC1	none (no result: SW480 rereplic, KB-V1 cytotox, KB-3-1 cytotox, MCF10A rereplic, TSG101-PTAP inh)
Cc1ccc(C)c(N(C(=O)Cc2cccs2)C(C(=O)NC2CCCC2)c2ccc(C)o2)c1 (stereo unspecified)	KB-V1 cytotox inconclusive, PINK1 expr mod inconclusive
COc1cc(C2CC(=O)Nc3cc(C)c(C)cc32)cc(OC)c1OC (stereo unspecified)	SW480 rereplic inconclusive, KB-V1 cytotox 16.4µM, KB-3-1 cytotox 9.2µM, MCF10A rereplic inconclusive
COC(=O)c1ccc(NC(=O)CCc2c(C)nn(-c3ccc(N4CCCCC4)nn3)c2C)cc1	none (no result: SW480 rereplic, KB-V1 cytotox, KB-3-1 cytotox, MCF10A rereplic, TSG101-PTAP inh)
O=S(=O)(c1ccc2c(c1)OCCO2)N1CCC(c2nc3ccccc3s2)CC1	PINK1 expr mod 11.2µM
COC(=O)N/N=C/c1cn(Cc2ccccc2Cl)c2ccccc12	none
O=C(/C=C/c1ccc(N2CCCCC2)c([N+](=O)[O-])c1)c1ccc(O)cc1	SW480 rereplic inconclusive, KB-V1 cytotox inconclusive, KB-3-1 cytotox inconclusive
CCc1ccc(CSc2nc(-c3ccccc3F)nc3c2Cc2c(CO)cnc(C)c2O3)cc1	none (no result: SW480 rereplic, MCF10A rereplic, TSG101-PTAP inh)
CCOc1ccc(CCNC(=O)CN2C(=O)COc3ccc(S(=O)(=O)N4CCCC4)cc32)cc1	none (no result: SW480 rereplic, MCF10A rereplic, TSG101-PTAP inh)
CCC1CN(C(=O)N2CCC(C(=O)NCCc3ccc(OC)cc3OC)CC2)c2cc(C)ccc2O1 (stereo unspecified)	none (no result: SW480 rereplic, KB-V1 cytotox, KB-3-1 cytotox, MCF10A rereplic, TSG101-PTAP inh)
O=C(Nc1ccc([N+](=O)[O-])cc1)Nc1ccc(Cl)cc1F	SW480 rereplic inconclusive, KB-V1 cytotox 18µM, KB-3-1 cytotox inconclusive, PINK1 expr mod inconclusive, MCF10A rereplic inconclusive
Cc1ccc2c(c1)ncc[n+]2CC(=O)c1ccc(F)cc1	none (no result: SW480 rereplic, PINK1 expr mod, MCF10A rereplic, TSG101-PTAP inh)
CCN(C(=O)COC(=O)c1ccc(OCc2c(C)noc2C)cc1)c1ccccc1	none
COc1ccccc1NC(=O)C1=C(C)Nc2ncnn2C1c1ccccc1C (stereo unspecified)	SW480 rereplic 4.1µM
CCc1ccc2[nH]c(=O)c(CN(Cc3ccco3)C(=S)NCC3CCCO3)cc2c1 (stereo unspecified)	none
CCOC(=O)C1=C(O)/C(=C/c2ccc(-c3ccccc3C(=O)O)o2)SC1=Nc1ccc(C)cc1	SW480 rereplic inconclusive, MCF10A rereplic 13µM
CCCc1ncc(CN2CCCC(C(=O)Nc3ccc(-c4cccc(OC)c4)cc3)C2)cn1 (stereo unspecified)	SW480 rereplic inconclusive
COc1ccccc1Nc1nc(N)nc(CSc2nccc(C)n2)n1	none
CCOc1ccc(CCNC(=O)Cn2nnc(-c3ccc(C(F)(F)F)cc3)n2)cc1OCC	none (no result: SW480 rereplic, MCF10A rereplic, TSG101-PTAP inh)
CSc1nnc(CCNC(=O)/C=C/c2cccc(F)c2)n1-c1ccc(F)cc1	none (no result: SW480 rereplic, KB-V1 cytotox, KB-3-1 cytotox, MCF10A rereplic, TSG101-PTAP inh)
O=C(Oc1ccccc1)N1CCC2(CC1)CN(c1ccncc1)C2	none (no result: SW480 rereplic, KB-V1 cytotox, KB-3-1 cytotox, MCF10A rereplic, TSG101-PTAP inh)
O=[N+]([O-])c1ccc(OCc2nnc(-c3ccccc3)o2)cc1	none
CCOC(=O)c1cc(NC(=O)C2C3C=CC(O3)C2C(=O)O)cc(C(=O)OCC)c1 (stereo unspecified)	none
COc1ccc(-c2ccc3ccccc3n2)cc1	none
Cn1cccc1/C=C1\SC(=Nc2ccc(O)cc2)NC1=O	SW480 rereplic 0.461µM, KB-3-1 cytotox 0.291µM, PINK1 expr mod inconclusive, MCF10A rereplic 0.581µM
COc1cccc(NC(=O)c2nc(S(C)(=O)=O)ncc2Cl)c1	SW480 rereplic 2.3µM, MCF10A rereplic 5.8µM
